Assay outcomes (PubChem)
Many of the other results were omitted from the sample, so hits are more common in it than they were.
Pf Dd2 inh: Plasmodium falciparum Dd2 growth inhibition; Potency, µM (top dose mostly 28.9 µM), without a hit: at the highest dose activity, negative = inhibition, hits mostly inhibitors; 120,000 compounds, 4.3% hits; P. falciparum Dd2 growth, SYBR Green, 72 h; active means well fitted inhibition curve with a large enough effect;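 further: plate controls were DMSO vehicle for no effect and reference drug for full effect; nearly all actives have a fitted effect of over 65% in size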
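Infected erythrocytes (Dd2, 0.3% parasitemia, 2.5% hematocrit final) are added to compound in RPMI-1640/Albumax II medium, grown 72 h at 37C in low oxygen, then lysed with saponin/Triton-X containing SYBR Green and read by fluorescence.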
Starred values were filed as active, the others as inactive; [ ] = dose if it differs, or a comment. Potency means the concentration at half of the fitted maximal effect.

Results for COc1cc(Nc2nc(SCC(=O)c3ccc(Cl)c(Cl)c3)nc3ccccc23)cc(OC)c1 ?
Pf Dd2 inh: -7%

What do the screens show for `CCOc1ccc(Nc2nc(C)c(NC(=O)c3ccc(C)cc3)c(Nc3ccc(OCC)cc3)n2)cc1`?
Pf Dd2 inh: -12%

How did OCc1ccc(CN[C@H]2[C@H](O)[C@@H](N3CCC(Cc4ccccc4)CC3)[C@@H]3OC[C@H]2O3)o1 do in these assays?
Pf Dd2 inh: inactive

What do the screens show for `Cc1ccc(NC(=O)c2cc(-c3ccc[nH]3)n[nH]2)cc1F`?
Pf Dd2 inh: -5%

Results for COc1cccc(Nc2sc(C(=O)c3ccc(Cl)cc3)c(N)c2C(=O)NCCc2ccc(OC)c(OC)c2)c1 ?
Pf Dd2 inh: -20%

How did CN(C)CCNC(=O)c1ccc2c(c1)C1(CCCN(CC3CC3)C1)CN2C (centres undefined) do in these assays?
Pf Dd2 inh: -27%[44.1 µM]

Results for O=C1CCCCCN1C1CCN(Cc2ccc(OC(F)(F)F)cc2)CC1 ?
Pf Dd2 inh: inactive

What do the screens show for `COCCCNC(=O)c1c(OCC(C)C)cc(=O)n2c1CCCCC2`?
Pf Dd2 inh: 40%

How did CN1CCC2(Cc3ccccc3CN(C(=O)CCC(=O)O)C2)C1 (centres undefined) do in these assays?
Pf Dd2 inh: -7%

What do the screens show for `CC(=O)Nc1ccc(S(=O)(=O)N[C@H]2CO[C@H]3[C@@H]2OC[C@@H]3n2nnnc2Oc2cccc(N3CCOCC3)c2)cc1`?
Pf Dd2 inh: 1%

Results for C=CCNC(=O)N[C@H]1CCN2C(=O)c3ccc(Cl)cc3NC(=O)[C@@H]2C1 ?
Pf Dd2 inh: 26%[44.1 µM]

Results for COc1cc(CN2C[C@@H](CO)[C@H](NC(=O)c3ccccc3)C2)ccc1F ?
Pf Dd2 inh: 5.6µM*

Results for NC(=O)NCC(=O)N1CCC2(CCCN(CCCc3ccccc3)C2)C1 (centres undefined) ?
Pf Dd2 inh: 6%

How did COCCn1ncc(N2CCCC(CC(=O)NCc3ccc(OC)cc3)C2)cc1=O (centres undefined) do in these assays?
Pf Dd2 inh: inactive

Results for O=C(CSc1nc(-c2ccc(Cl)cc2)nc2c1Cc1ccccc1O2)N1CCCCC1 ?
Pf Dd2 inh: 33%

Results for COC(=O)CNC(=O)C1c2ccccc2C(=O)N(CC(C)C)C12CCCCC2 (centres undefined) ?
Pf Dd2 inh: -7%

How did CN1CCC(Oc2nccnc2N2CCc3ccccc32)C1 (centres undefined) do in these assays?
Pf Dd2 inh: 2.8µM*

What do the screens show for `CN(C1CCc2nn(C)c(=O)n2CC1)S(=O)(=O)c1ccc2c(c1)CCC2` (centres undefined)?
Pf Dd2 inh: inactive

What do the screens show for `COc1ccc(-c2noc(C(=O)N(C)C)c2[C@H](C)O)cc1`?
Pf Dd2 inh: 0%[44.1 µM]

Results for CC1CCN(C(=O)CSc2c3c(nc4cc(Cl)ccc24)CCCC3)CC1 ?
Pf Dd2 inh: -24%

Results for Cc1noc(C)c1CC(=O)NCCc1noc(-c2cccnc2)n1 ?
Pf Dd2 inh: 14%

What do the screens show for `CNCC(=O)N1CCN(Cc2nc(C3CC3)no2)CC(O)C1` (centres undefined)?
Pf Dd2 inh: -11%

What do the screens show for `O=C(N[C@H]1C[C@@H]2C(=O)N[C@H]3CCN(C(=O)C4CCCC4)[C@@H]3C(=O)N2C1)c1cccs1`?
Pf Dd2 inh: -10%[44.1 µM]

How did O=C(C[C@@H]1C[C@H]2O[C@H](CNC3CCC(F)(F)CC3)[C@@H](O)[C@H]2O1)N1CCOCC1 do in these assays?
Pf Dd2 inh: 7%[44.1 µM]

What do the screens show for `COc1ccc(-c2ccccc2NC(=O)C2CCCN2C(=O)C2(C)CC2)cc1` (centres undefined)?
Pf Dd2 inh: -10%

What do the screens show for `Cc1ccc(NS(=O)(=O)c2ccccc2)c(=O)n1CC(=O)NCc1cccc(Cl)c1`?
Pf Dd2 inh: inactive

How did O=Cc1ccccc1-c1ccccn1 do in these assays?
Pf Dd2 inh: 12%[44.1 µM]

How did O=C(NCC(F)(F)F)C1CN(Cc2ccccc2)C(=O)N1 (centres undefined) do in these assays?
Pf Dd2 inh: 4%[44.1 µM]

How did COc1cncc(Nc2ncc(-c3cccc(F)c3)c3c2OCC3)c1 do in these assays?
Pf Dd2 inh: 11µM*

What do the screens show for `CC(=O)N1Cc2ccccc2CC2(CCCN(Cc3ccc(O)cc3)C2)C1` (centres undefined)?
Pf Dd2 inh: -20%

Results for Cc1ccc(/C=C/c2nc3ccccc3[nH]2)cc1 ?
Pf Dd2 inh: 10µM*

Results for O=C1C(N2CCN(Cc3ccc[nH]3)CC2)CCN1Cc1cccnc1 (centres undefined) ?
Pf Dd2 inh: inactive

How did CC(C)c1noc(-c2ccn3c(CNC(=O)Cc4ccccc4Cl)nnc3c2)n1 do in these assays?
Pf Dd2 inh: 5µM*
